Assay outcomes: PubChem, National Center for Advancing Translational Sciences (NCATS)
ELG1 genotox: inducers of genotoxicity in HEK293T ELG1-luciferase cells. HEK293T ELG1-luciferase reporter, luminescence, 16 h. Potency, µM (top dose mostly 46 µM), inactives show at the highest dose activity change, positive = activation, hits mostly activators. 330,000 tested, 1.3% active. AID 504466; also: % of control where 0% means no effect; nearly all actives have a fitted effect of over 60% in size
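16 hr compound incubation (37 °C, 5% CO2) of HEK293T cells carrying luciferase-tagged ELG1; luciferase then measured by ONE-Glo luminescence after 30 min at RT.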
Rab9 promoter act: activators of Rab9 promoter | Huh7 Rab9 promoter-luciferase reporter, luminescence, 24 h | Potency, µM (titrated, usually from 9.22 µM), inactives show at the highest dose activation, negative = inhibition, most hits filed as activators | 320,000 tested, 2.8% active; also: % of control where 0% means no effect; nearly all actives have a fitted effect of over 60% in size
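Huh7 reporter line, Rab9 promoter upstream of luciferase. Compound exposure 24 h at 37 °C in reduced-serum medium with 10% FBS. Read-out: luminescence.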
Luc counter: blocks Kinase-Glo luciferase, a counter-screen artifact. Potency, µM (highest dose often 38.3 µM), without a hit: at the highest dose activity change, negative = inhibition, usual class: inhibitors. Q27757. Kinase-Glo luciferase, ATP luminescence, 8 min. 200,000 tested, 0.28% active; also: % is scaled to controls: 0 for no effect and ±100 for the full control effect; nearly all actives have a fitted effect of over 60% in size
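Compound is pinned into ATP-containing buffer (10 uM ATP, imidazole pH 7.2, 7 mM MgCl2). Kinase-Glo luciferase reagent is then added. Light output is recorded following an 8-min room-temperature incubation.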
NPC1 prom act: NPC1 promoter activation; 320,000 tested, 2.4% active; Potency, µM (doses to about 9.22 µM), without a hit: top-dose activation, usual class: activators; AID 485313; Huh7 NPC1 promoter luciferase reporter, 24 h; also: % of control where 0% means no effect; nearly all actives have a fitted effect of over 60% in size
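Stably transfected Huh7 (NPC1 promoter→luciferase), 1500 cells/well in Opti-MEM + 10% FBS, 2 h settle, then compound 24 h at 37 °C. Luminescence after 10 min with Amplite reagent.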
SMN2 splice enh: SMN2 splice variant enhancement | HEK293 SMN2-luciferase splicing reporter, luminescence, 30-36 h | Potency, µM (doses to about 46.1 µM), for inactives: at the highest dose activity change, positive = activation, most hits filed as activators | 210,000 tested, 2.8% active | AID 1458; also: % of control where 0% means no effect; nearly all actives have a fitted effect of over 55% in size
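HEK293 cells carry an SMN2 minigene-luciferase reporter in which exon 7 inclusion puts luciferase in frame. Cells were seeded at 2000 cells/well, attached for 10-12 hours, then exposed to compounds for 30-36 hours at 37C before ONE-Glo luminescence.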
FLuc modulator: counter-screen for miR-21 project: firefly luciferase inhibitors or activators; P08659; purified FLuc, Km substrates, luminescence inhibition; Potency, µM (doses to about 57.5 µM), for inactives: at the highest dose activity change, negative = inhibition, hits mostly inhibitors; 360,000 tested, 6.9% active; AID 588342;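 also: plate controls were vehicle for no effect and reference inhibitor for full effect; nearly all actives have a fitted effect of over 55% in size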
Target sequence (P08659 whole entry, looked up): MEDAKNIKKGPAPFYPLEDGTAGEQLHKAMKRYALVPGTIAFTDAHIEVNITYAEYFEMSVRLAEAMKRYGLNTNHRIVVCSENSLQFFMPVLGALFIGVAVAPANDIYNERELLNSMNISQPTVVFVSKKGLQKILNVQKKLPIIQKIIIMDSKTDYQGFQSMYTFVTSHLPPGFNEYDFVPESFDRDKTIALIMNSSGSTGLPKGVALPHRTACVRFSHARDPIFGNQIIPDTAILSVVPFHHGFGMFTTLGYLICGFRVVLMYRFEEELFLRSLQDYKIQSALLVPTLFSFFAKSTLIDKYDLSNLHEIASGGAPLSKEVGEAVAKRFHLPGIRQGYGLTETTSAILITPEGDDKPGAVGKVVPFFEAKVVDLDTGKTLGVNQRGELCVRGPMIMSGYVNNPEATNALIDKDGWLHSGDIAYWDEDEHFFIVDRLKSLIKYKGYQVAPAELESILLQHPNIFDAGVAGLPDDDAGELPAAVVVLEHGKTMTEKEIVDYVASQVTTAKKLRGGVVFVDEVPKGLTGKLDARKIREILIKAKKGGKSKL
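Purified P. pyralis luciferase (10nM final) with 10uM D-luciferin and 10uM ATP (Km levels) in 50mM Tris acetate pH 7.5, 10mM Mg acetate, 0.01% Tween-20, 0.05% BSA; qHTS 6-point titration, ~60 µM downward; luminescence read.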
Active calls of the source: *; ? = inconclusive; / = no result shown. The list is not random: actives were taken first. Their share in the collection is about 7.3%. Calls follow the shape of the dose curve; as a rule, active = well fitted curve in the direction sought with a large enough effect; inconclusive = small, poorly fitted or top-dose-only effect, or another doubt; inactive = no such curve, though single readings can be large; an effect the other way counts as inactive or inconclusive. Potency is read from the fitted curve at half-maximal effect.

SMILES	ELG1 genotox	Rab9 promoter act	Luc counter	NPC1 prom act	SMN2 splice enh	FLuc modulator
CC1CCN(Cc2c(C(=O)N/N=C/c3ccc(C(C)(C)C)cc3)nnn2-c2nonc2N)CC1	18%	0%	/	-1%	/	1%
CC1=C(C(=O)OC(C)C)C(c2cccnc2)n2ncnc2N1 (stereo unspecified)	-1%	-5%	0%	-3%	-8%	1%
CCn1c(SCC(N)=O)nnc1-c1ccco1	2%	1%	-2%	8%	7%	2%
CNC(=O)/C(C#N)=C\c1cc(C)n(-c2ccc(N3CCOCC3)cc2)c1C	9%	4%	-3%	2%	/	-2%
CCOC(=O)N/N=C\c1ccc(OC/C=C/c2ccccc2)c(OC)c1	-6%	8%	/	3%	/	12µM*
CCC(=O)Nc1ccc2c(c1)ncn2-c1ccccc1OC	2%	-2%	0%	2%	4%	-13%
O=C(CCC1CCCCC1)Nc1ccccc1O	10µM*	?	-24%	?	?	21µM*
COC(=O)N/N=C/c1c[nH]c2ccccc12	0%	1%	-5%	-3%	-47%	-16%
O=C(c1cccs1)N1CCc2ccccc21	?	?	-15%	?	14µM*	27µM*
Cc1ccc(NC(=O)Nc2ccc3c(c2)nc(C)n3C)cc1	?	0.5µM*	0%	1.4µM*	/	3µM*
Cc1cc(C(F)(F)F)c(C#N)c(N2CCOCC2)n1	0%	-2%	0%	-3%	-10%	1%
FC(F)(F)c1ccc(NC(=S)NC2CCCCC2)cc1	-13%	23%	-1%	8%	16µM*	?
COc1ccc(N2CC(C(=O)NC3CC(C)(C)NC(C)(C)C3)CC2=O)cc1 (stereo unspecified)	2%	-16%	0%	1%	5%	-1%
Fc1cccc2sc(Nc3nc4c(F)cccc4s3)nc12	3%	?	-2%	?	16µM*	4.3µM*
COc1cccc(N2CC(C(=O)Nc3nnc(SCC(=O)Nc4ccc(NC(C)=O)cc4)s3)CC2=O)c1 (stereo unspecified)	2%	-1%	/	0%	/	-16%
CCC(C)Sc1cc(C(F)(F)F)c(C(=O)Nc2ccc(Cl)cc2)cn1 (stereo unspecified)	-7%	-5%	/	-2%	/	4%
O=C(Nc1ccccc1C(=O)N/N=C/c1ccc(O)cc1)c1ccccc1	15%	?	/	?	/	0.15µM*
Cc1cc(C(=O)Nc2ccc(Br)cc2)cs1	6.5µM*	0.63µM*	/	?	/	19µM*
Cc1ccc(C)c(NC(=S)NNC(=O)c2csc3c2CCCC3)c1	-2%	3%	-5%	1%	-11%	-3%
CN(CC(=O)Nc1ccccc1Cl)C(=O)COC(=O)C1CC1	0%	-4%	/	-3%	/	0%
O=C(c1ccc2c(c1)N(Cc1cccc(Cl)c1)C(=O)c1ccccc1S2(=O)=O)N1CCN(Cc2ccccc2)CC1	/	/	/	/	/	-1%
Cc1cccc(Cc2nnc(CCC(=O)N(CC3CC3)CC3CCCO3)o2)c1 (stereo unspecified)	?	?	1%	?	/	21µM*
CCOc1ccc2nc(NC(=S)N(C)C)sc2c1	0.37µM*	0.79µM*	-1%	0.71µM*	4µM*	1.3µM*
CCOC(=O)c1ccc(NC(=O)c2cc(S(=O)(=O)N3CCOCC3)ccc2O)cc1	-18%	-2%	3%	0%	-47%	15µM*
COc1ccc(-n2nc(C(=O)NCC(=O)N3CCC(C(N)=O)CC3)c3ccccc3c2=O)cc1	?	8%	/	9%	/	11µM*
O=C1CC(c2ccc(S(=O)(=O)N3CCCCC3)cc2)CN1 (stereo unspecified)	1%	-6%	2%	0%	26%	6%
Cc1ccccc1-c1noc(-c2cccs2)n1	?	2.8µM*	-10%	?	?	7.6µM*
COC(=O)c1sc(-c2ccc(C(C)(C)C)cc2)cc1NC(=O)COCC(=O)O	7%	17%	/	19%	/	3.8µM*
O=C(O)c1ccc(N/N=C/C=C/c2ccccc2[N+](=O)[O-])cc1	?	1.4µM*	-7%	1.4µM*	8.9µM*	3.4µM*
